Screening results: PubChem BioAssay, National Center for Advancing Translational Sciences (NCATS)
An excerpt weighted towards active compounds, which were near 6.9% of everything screened.
PLK1 PBD block – blocks phosphopeptide binding to human PLK1 polo-box domain | Potency, µM, inactives show max response, negative = inhibition, usual class: inhibitors | AID 720504 | Plk1 PBD binding of FITC phosphopeptide, fluorescence polarization | P53350 | actives 2.8% (n = 360,000); note: series mostly up to about 57 µM; % is set by controls: 0 for no effect and ±100 for the full control effect; nearly all actives have a fitted effect of over 65% in size
VDR inhibitor – inhibitors of human vitamin D receptor; actives 0.93% (n = 400,000); Potency, µM, without a hit: max response, negative = inhibition, usual class: inhibitors; VDR-SRC2-3 peptide fluorescence polarization, 2 h; note: % is set by controls: 0 for no effect and ±100 for the full control effect
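The screen uses fluorescence polarization to detect compounds that interfere with recruitment of the SRC2-3 coactivator peptide to VDR; plates are read after 2 h at room temperature.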
L3MBTL1 block – inhibitors of human L3MBTL1; Q9Y468; actives 0.66% (n = 230,000); AlphaScreen L3MBTL1–H3K9me1 peptide binding; Potency, µM (doses to about 57.1 µM), inactives show at the top dose activity, negative = inhibition, usual class: inhibitors; note: % is set by controls: 0 for no effect and ±100 for the full control effect; nearly all actives have a fitted effect of over 60% in size
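L3MBTL1 (50 nM) pre-complexed 30 min with biotinylated H3(1-15)K9me1 peptide (75 nM), then compounds added for 30 min at room temperature; AlphaScreen streptavidin donor/nickel chelate acceptor beads (10 ug/mL final) read after 30 min dark incubation.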
HP1b chromo inh – blocks HP1-beta chromodomain binding to methylated histone tails. Potency, µM (titrated, usually from 114 µM), without a hit: at the top dose activity change, negative = inhibition, most hits filed as inhibitors. actives 0.56% (n = 390,000). AlphaScreen HP1-beta / biotin-H3K9me3 peptide binding. P83916. AID 540317; note: nearly all actives have a fitted effect of over 70% in size
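HP1-beta protein (50 nM final) preincubated 30 min at room temperature with biotinylated H3(1-18)K9me3 peptide (50 nM) in PBS pH 7.4, 0.01% Tween-20, then compound added for 30 min. AlphaScreen streptavidin donor/nickel chelate acceptor beads (10 ug/mL final), 30 min dark, luminescence read.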
BAZ2B block – BAZ2B (human) inhibition | AID 504333 | actives 4.4% (n = 360,000) | AlphaScreen BAZ2B-H3K14Ac peptide displacement | Q9UIF8 | Potency, µM (series often up to 114 µM), for the others: at the top dose activity change, negative = inhibition, actives largely listed as inhibitors; note: % is set by controls: 0 for no effect and ±100 for the full control effect; nearly all actives have a fitted effect of over 60% in size
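AlphaScreen luminescence quantifies BAZ2B engagement of H3K14Ac peptide; the protein and biotinylated peptide are both at 50 nM final, buffer PBS pH 7.4 with 0.01% Tween-20, all steps at room temperature.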
JMJD2A Tudor inh – inhibitors of human JMJD2A Tudor domain; O75164; AlphaScreen JMJD2A-Tudor / H3K4me3 peptide binding; Potency, µM (series often up to 114 µM), for inactives: top-dose activity change, negative = inhibition, usual class: inhibitors; actives 4.4% (n = 390,000); AID 504339; note: % is set by controls: 0 for no effect and ±100 for the full control effect; nearly all actives have a fitted effect of over 50% in size
Target sequence (O75164 whole entry, looked up, the tested form may be a part): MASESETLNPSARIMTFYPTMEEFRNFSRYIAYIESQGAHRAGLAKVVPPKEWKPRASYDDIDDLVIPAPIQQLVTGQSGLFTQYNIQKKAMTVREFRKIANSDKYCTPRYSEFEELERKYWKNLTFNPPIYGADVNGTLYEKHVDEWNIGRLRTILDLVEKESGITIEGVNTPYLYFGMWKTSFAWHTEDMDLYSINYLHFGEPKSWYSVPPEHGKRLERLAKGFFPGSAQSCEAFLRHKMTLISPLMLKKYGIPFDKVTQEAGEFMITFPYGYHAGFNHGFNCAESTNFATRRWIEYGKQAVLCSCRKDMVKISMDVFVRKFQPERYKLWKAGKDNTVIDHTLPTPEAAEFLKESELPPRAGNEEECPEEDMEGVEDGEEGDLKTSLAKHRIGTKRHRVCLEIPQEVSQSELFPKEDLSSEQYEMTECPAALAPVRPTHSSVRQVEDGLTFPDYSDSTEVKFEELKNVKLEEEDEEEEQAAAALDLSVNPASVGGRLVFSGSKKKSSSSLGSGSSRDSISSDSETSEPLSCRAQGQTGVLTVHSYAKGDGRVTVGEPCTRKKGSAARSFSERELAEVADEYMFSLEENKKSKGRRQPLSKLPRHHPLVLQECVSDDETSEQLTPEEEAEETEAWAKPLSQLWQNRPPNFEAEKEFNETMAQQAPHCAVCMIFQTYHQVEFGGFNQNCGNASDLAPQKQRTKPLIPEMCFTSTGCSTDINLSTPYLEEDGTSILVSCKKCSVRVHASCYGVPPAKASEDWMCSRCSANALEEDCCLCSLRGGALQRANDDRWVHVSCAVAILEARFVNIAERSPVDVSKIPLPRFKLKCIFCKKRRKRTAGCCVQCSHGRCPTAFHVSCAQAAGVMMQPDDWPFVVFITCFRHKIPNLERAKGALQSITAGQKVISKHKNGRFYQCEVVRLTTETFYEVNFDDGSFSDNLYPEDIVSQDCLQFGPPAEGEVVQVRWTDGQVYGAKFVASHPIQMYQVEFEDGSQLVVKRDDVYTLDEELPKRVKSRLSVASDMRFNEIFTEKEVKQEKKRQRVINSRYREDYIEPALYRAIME
* marks the source's active call; other numbers are inactive results; ? = inconclusive; · = no result given; ! = not active in a repeat; [ ] = another dose, or the depositor's remark. Calls come from the whole dose curve; as a rule, active = well fitted curve in the direction sought with a large enough effect; inconclusive = small, poorly fitted or top-dose-only effect, or another doubt; inactive = no such curve, though single readings can be large; an effect the other way counts as inactive or inconclusive. Potency is the fitted concentration of half-maximal effect.

SMILES	PLK1 PBD block	VDR inhibitor	L3MBTL1 block	HP1b chromo inh	BAZ2B block	JMJD2A Tudor inh
O=c1[nH]c(SCc2ccccc2)nc2[nH]ncc12	1%	-2%	·	28%	-14%	-1%
COc1ccccc1CCNC(=O)COc1cccc2c1OC(C)(C)C2	5%	6%	2%	25%	-4%	4%
COc1ccc(C=CC(=O)c2c(OC)cc(OC)c(OC)c2O)cc1	-1%	?	·	40µM*	·	?
COc1ccc(N2CCN(C(=O)CN3CCN(c4nc(-c5ccc(F)cc5)cs4)CC3)CC2)cc1	-3%	5%	-2%	?	20µM*	32µM*
Cc1c(C)n(C)c2ccc(C(=O)NCCCN3CCN(c4ccc(F)cc4)CC3)cc12	-11%	0%	·	?	35µM*	56µM*
COc1ccc(OC)c(NC(=O)C2CCCN(S(=O)(=O)c3cccc4nsnc34)C2)c1 (centres undefined)	3.4µM*!	-20%	-2%	?	?	-32%[11.4 µM]
Cc1cccc(NC(=O)CSc2nc(C3CCCC3)nc3c2c(=O)n(C)c(=O)n3C)c1C	·	-2%	·	17%[57 µM]	1%	-11%
COC(=O)[C@]12CCCCC=C1N(Cc1cccc3ccccc13)C(=O)[C@H](CC(=O)NCCC(C)C)C2	-11%	·	·	·	·	·
O=C(NCc1ccccc1Cl)C(=O)NCC(c1ccco1)S(=O)(=O)c1cccs1 (centres undefined)	·	12%	·	35%	5%	-1%
Fc1ccc(Nc2c(-c3ccccn3)nc3ccc(Cl)cn23)cc1	·	7%	·	33%	?	?
O=C(CSc1nc(-c2ccccc2)ns1)N1CCOCC1	21µM*	-25%	·	-15%	-17%	-14%
CNc1ccc(/C=C(\CCC(=O)O)c2nc3ccccc3s2)cc1[N+](=O)[O-]	-21%	-1%	-12%	29%	45µM*	-17%
CCOc1cc(NC(=O)c2ccccn2)c(OCC)cc1NC(=O)CC(C)C	21µM*	-29%	5%	-10%	7%	20µM*
CN(Cc1cccs1)C(=O)CSc1nc(N)cc(N)n1	-18%	0%	7%	11%	·	79µM*
CCOC(=O)c1c(-c2ccc(C)cc2)csc1NC(=O)c1cc(=O)c2cc(C)ccc2o1	·	28µM*	·	?	?	56µM*
Cc1nc2nc(NCc3ccc(Br)cc3)[nH]n2c(=O)c1Cc1ccccc1	·	17%	·	39%	-4%	-15%
COc1ccc(Cc2nnc(NCCO)[nH]c2=O)cc1	4%	-3%	·	32%	2%	9%
COc1ccccc1N1CCN(C/C=C/c2ccc(N(C)C)cc2)CC1	·	·	?	·	40µM*	·
CC(=O)OCC1=C(C(=O)O)N2C(=O)C(NC(=O)c3ccc(COc4cccc(Cl)c4Cl)o3)C2SC1 (centres undefined)	?	25µM*	?	-4%	50µM*	?
CS(=O)(=O)c1ncc(Cl)c(C(=O)Nc2ccc(N3CCOCC3)cc2)n1	?	-70%	-17%	6%	?	-7%
Cc1ccc2c(c1)N(C(=O)c1ccco1)C(C)(C)c1ssc(=S)c1-2	-6%	-6%	·	?	10µM*	14µM*
O=C(NCC(c1cccnc1)N1CCc2ccccc2C1)C(=O)Nc1ccc(Cl)cc1 (centres undefined)	·	0%	·	-4%	-13%	-21%
O=C(O)C1=NN(c2cc(Cl)c(S(=O)(=O)O)cc2Cl)C(=O)C1	?	-14%	·	-9%[57 µM]	·	6.3µM*
Cn1c(-c2ccccc2)c(CCO)c2ccccc21	27µM*	14%	-1%	?	-14%	?
CCCOCc1ccc(O)c2ncccc12	-15%	-1%	28µM*	35%	13µM*	56µM*
SMILES	PLK1 PBD block	VDR inhibitor	L3MBTL1 block	HP1b chromo inh	BAZ2B block	JMJD2A Tudor inh
Cc1ccc(OCC(=O)N(Cc2ccc(N(C)C)cc2)C2CCS(=O)(=O)C2)cc1C (centres undefined)	-24%	28%	-4%	?	45µM*	?
N#CCCN(CCN1CCCC1)S(=O)(=O)c1ccc(-c2ccc([N+](=O)[O-])cc2)cc1	-7%	-8%	-11%	23%	?	-2%
Cn1c(SCc2ccc(F)cc2)nc2ccc(C(=O)NCc3ccc(F)cc3)cc21	·	4%	·	23%	2%	-20%
O=C(O)CCc1ccc(-c2ccc(Br)cc2)n1-c1ccc(O)cc1	?	-1%	·	?	40µM*	?
O=S1(=O)CCC(NC(=S)NC2CCS(=O)(=O)C2)C1 (centres undefined)	-4%	-14%	2%	26%	-31%	-2%
Cc1cc(C(=O)CN2C(=O)c3cccc(N)c3C2=O)c(C)n1Cc1cccs1	3.4µM*	-26%	·	11%	4%	?
CC1CCCC(C)N1/N=C/c1cccc([N+](=O)[O-])c1 (centres undefined)	-2%	-25%	-29%	-33%	11%[0.457 µM]	?
N#CC(C#N)=C1C=C2C=C(N3CCOCC3)CCC2CC1 (centres undefined)	52%	71µM*	-2%	20%	-25%	-2%[57.1 µM]
C[N+]1(CC(=O)OC2CCCCCCCCCCC2)CCCC1	-4%	-19%	·	10%	-7%	?
CCS(=O)(=O)N1CCN(S(=O)(=O)c2ccc(Cl)s2)CC1	1%	3%	·	38%	50µM*	-1%
COc1ccc(OC)c(C2(O)CSC(=Nc3cccnc3)N2Cc2ccco2)c1 (centres undefined)	-7%	-28%	17%[11.4 µM]	27%	63µM*	-20%[57.1 µM]
COc1ccc(OC)c(C(=O)NC(CC(N)=O)c2ccc(NCc3ccc(F)c(F)c3)c([N+](=O)[O-])c2)c1 (centres undefined)	-10%	9%	-12%	-11%	45µM*	?
CC1CCc2c(c3ccccc3n2C(=O)CCl)C1 (centres undefined)	?	?	-1%[2.29 µM]	26%	79µM*	?
Cc1ccc(NC(=O)c2sc3nc4n(c(=O)c3c2C)CCCCC4)c(Br)c1	·	7%	·	32%	2%	2%
Cc1cc(-c2ccccc2)nnc1NCCN1CCOCC1	?	-29%	8%	42%	?	79µM*
O=C1S/C(=C\c2ccc(N3CCOCC3)o2)C(=O)N1Cc1ccc(F)cc1	36%	?	-3%	-8%	-31%	?
C=CCn1c(-c2cc(OC)cc(OC)c2)n[nH]c1=S	-11%	4%	8%	26%	13%	32µM*
O=C(O)c1cnn2c1C(=O)N(Cc1cccs1)CC2	-16%	6%	·	32µM*	22µM*	?
Cc1cc(C(=O)NCCc2ccc(S(=O)(=O)NC(=O)NN3CCCCCC3)cc2)no1	·	-7%	·	·	·	·
Cc1ccc(/C=C/C(=O)c2ccccc2O)cc1	-5%	?	12%	?	?	-27%
CCCCC(=O)NC(=S)Nc1c(C)cc(Br)cc1C	15µM*	-24%	-1%	26%	-22%	?
O=C(N/N=C/c1ccccn1)c1cc(C2CC2)[nH]n1	2%	-4%	-34%	47%	11µM*	56µM*
COCCN1Cc2cc3cc(C)ccc3nc2SC1=Nc1ccc(OC)cc1	-1%	-11%	-14%	28%	-34%	-26%
